{"source": "the supplement of paper PMC8728848", "assay_in_all_cases": "glycan array binding signal (z-score within array); higher = stronger binding", "key": {"[1]": {"test_system": "Neu5Ac(a2-3)Gal(b1-4)GlcNAc(b1-2)Man(a1-3)[GlcNAc(b1-2)Man(b1-4)GlcNAc(b1-2)Man(a1-6)]Man(b1-4)GlcNAc(b1-4)GlcNAc", "details": "glycan notation: IUPAC condensed, linker removed", "in_short": "(§1)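 Columns mapping to the same glycan were averaged after glycan names were converted to IUPAC-condensed notation. The data come from 3228 arrays in the Consortium for Functional Glycomics database, limited to those with an available protein sequence. Binding is reported as a within-array Z-score averaged across arrays of one protein sequence and across linkers.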"}, "[2]": {"test_system": "Neu5Ac(a2-3)Gal(b1-4)GlcNAc(b1-3)Gal(b1-4)GlcNAc", "details": "glycan notation: IUPAC condensed, linker removed", "in_short": "as §1"}, "[3]": {"test_system": "Neu5Ac(a2-3)Gal(b1-4)GlcNAc(b1-6)[Neu5Ac(a2-3)Gal(b1-3)]GalNAc", "details": "glycan notation: IUPAC condensed, linker removed", "in_short": "as §1"}, "[4]": {"test_system": "Neu5Ac(a2-3)Gal(b1-4)GlcNAc(b1-2)Man(a1-3)[GlcNAc(b1-4)][Neu5Ac(a2-3)Gal(b1-4)GlcNAc(b1-2)Man(a1-6)]Man(b1-4)GlcNAc(b1-4)GlcNAc", "details": "glycan notation: IUPAC condensed, linker removed", "in_short": "as §1"}, "[5]": {"test_system": "Neu5Ac(a2-3)Gal(b1-4)GlcNAc(b1-2)Man(a1-3)[Neu5Ac(a2-3)Gal(b1-4)GlcNAc(b1-2)Man(a1-6)]Man(b1-4)GlcNAc(b1-4)[Fuc(a1-6)]GlcNAc", "details": "glycan notation: IUPAC condensed, linker removed; mutation: R125K", "in_short": "as §1"}, "[6]": {"test_system": "Neu5Ac(a2-3)Gal(b1-4)GlcNAc(b1-2)[Neu5Ac(a2-3)Gal(b1-4)GlcNAc(b1-4)]Man(a1-3)[GlcNAc(b1-4)][Neu5Ac(a2-3)Gal(b1-4)GlcNAc(b1-4)Man(a1-6)]Man(b1-4)GlcNAc(b1-4)GlcNAc", "details": "glycan notation: IUPAC condensed, linker removed; mutation: R125K", "in_short": "as §1"}, "[7]": {"test_system": "Neu5Ac(a2-3)Gal(b1-4)GlcNAc(b1-2)[Neu5Ac(a2-3)Gal(b1-4)GlcNAc(b1-6)]Man(a1-6)[Neu5Ac(a2-3)Gal(b1-4)GlcNAc(b1-2)Man(a1-3)]Man(b1-4)GlcNAc(b1-4)GlcNAc", "details": "glycan notation: IUPAC condensed, linker removed", "in_short": "as §1"}, "[8]": {"test_system": "Neu5Ac(a2-3)Gal(b1-4)GlcNAc(b1-3)Gal(b1-4)GlcNAc(b1-2)Man(a1-3)[Neu5Ac(a2-3)Gal(b1-4)GlcNAc(b1-3)Gal(b1-4)GlcNAc(b1-2)Man(a1-6)]Man(b1-4)GlcNAc(b1-4)GlcNAc", "details": "glycan notation: IUPAC condensed, linker removed; mutation: R125K", "in_short": "as §1"}, "[9]": {"test_system": "Neu5Ac(a2-3)Gal(b1-4)GlcNAc(b1-3)Gal(b1-4)GlcNAc(b1-3)Gal(b1-4)GlcNAc", "details": "glycan notation: IUPAC condensed, linker removed", "in_short": "as §1"}, "[10]": {"test_system": "Neu5Ac(a2-3)Gal(b1-4)GlcNAc(b1-3)Gal(b1-4)GlcNAc(b1-3)[Neu5Ac(a2-3)Gal(b1-4)GlcNAc(b1-3)Gal(b1-4)GlcNAc(b1-6)]GalNAc", "details": "glycan notation: IUPAC condensed, linker removed", "in_short": "as §1"}, "[11]": {"test_system": "Neu5Ac(a2-3)Gal(b1-4)GlcNAc(b1-3)[Neu5Ac(a2-3)Gal(b1-4)GlcNAc(b1-6)]GalNAc", "details": "glycan notation: IUPAC condensed, linker removed", "in_short": "as §1"}, "[12]": {"test_system": "Neu5Ac(a2-3)Gal(b1-4)GlcNAc(b1-2)Man(a1-3)[Neu5Ac(a2-6)Gal(b1-4)GlcNAc(b1-2)Man(a1-6)]Man(b1-4)GlcNAc(b1-4)GlcNAc", "details": "glycan notation: IUPAC condensed, linker removed", "in_short": "as §1"}, "[13]": {"test_system": "Neu5Ac(a2-3)Gal(b1-4)GlcNAc(b1-3)Gal(b1-4)[Fuc(a1-3)]GlcNAc", "details": "glycan notation: IUPAC condensed, linker removed", "in_short": "as §1"}, "[14]": {"test_system": "Neu5Ac(a2-3)Gal(b1-4)GlcNAc(b1-6)[Gal(b1-3)]GalNAc", "details": "glycan notation: IUPAC condensed, linker removed", "in_short": "as §1"}, "[15]": {"test_system": "Neu5Ac(a2-3)Gal(b1-4)GlcNAc(b1-3)Gal(b1-4)GlcNAc(b1-3)Gal(b1-4)GlcNAc(b1-2)Man(a1-3)[Neu5Ac(a2-3)Gal(b1-4)GlcNAc(b1-3)Gal(b1-4)GlcNAc(b1-3)Gal(b1-4)GlcNAc(b1-2)Man(a1-6)]GalNAc", "details": "glycan notation: IUPAC condensed, linker removed", "in_short": "as §1"}, "[16]": {"test_system": "Neu5Ac(a2-3)Gal(b1-4)GlcNAc6S", "details": "glycan notation: IUPAC condensed, linker removed", "in_short": "as §1"}, "[17]": {"test_system": "Neu5Ac(a2-3)Gal(b1-4)GlcNAc(b1-2)[Neu5Ac(a2-3)Gal(b1-4)GlcNAc(b1-4)]Man(a1-3)[GlcNAc(b1-4)][Neu5Ac(a2-3)Gal(b1-4)GlcNAc(b1-2)[Neu5Ac(a2-3)Gal(b1-4)GlcNAc(b1-6)]Man(a1-6)]Man(b1-4)GlcNAc(b1-4)GlcNAc", "details": "glycan notation: IUPAC condensed, linker removed", "in_short": "as §1"}, "[18]": {"test_system": "Neu5Ac(a2-3)Gal(b1-4)GlcNAc(b1-3)Gal", "details": "glycan notation: IUPAC condensed, linker removed", "in_short": "as §1"}, "[19]": {"test_system": "Neu5Ac(a2-3)Gal(b1-4)GlcNAc(b1-6)GalNAc", "details": "glycan notation: IUPAC condensed, linker removed", "in_short": "as §1"}, "[20]": {"test_system": "Neu5Ac(a2-3)Gal(b1-4)GlcNAc(b1-3)Gal(b1-3)GlcNAc", "details": "glycan notation: IUPAC condensed, linker removed", "in_short": "as §1"}}, "note": "Shown is part of a subset that was picked to be rich in the strongest signals."}
{"substance": "PILRa (Mus musculus), Q2YSF3", "values": [{"measurement": "glycan array binding signal (z-score)", "setting": "[1]", "value": -0.185}, {"measurement": "glycan array binding signal (z-score)", "setting": "[2]", "value": 1.21}, {"measurement": "glycan array binding signal (z-score)", "setting": "[3]", "value": -0.272}]}
{"substance": "PILRb (Mus musculus), Q2YSF2", "values": [{"measurement": "glycan array binding signal (z-score)", "setting": "[1]", "value": -0.119}]}
{"substance": "Siglec-8 (Homo sapiens), Q9NYZ4", "values": [{"measurement": "glycan array binding signal (z-score)", "setting": "[4]", "value": -0.203}, {"measurement": "glycan array binding signal (z-score)", "setting": "[5]", "value": 0.029}, {"measurement": "glycan array binding signal (z-score)", "setting": "[6]", "value": 0.406}, {"measurement": "glycan array binding signal (z-score)", "setting": "[7]", "value": 0.635}, {"measurement": "glycan array binding signal (z-score)", "setting": "[8]", "value": -0.161}, {"measurement": "glycan array binding signal (z-score)", "setting": "[9]; mutation: R125K", "value": -0.378}, {"measurement": "glycan array binding signal (z-score)", "setting": "[10]", "value": -0.138}, {"measurement": "glycan array binding signal (z-score)", "setting": "[11]", "value": -0.207}]}
{"substance": "6RG (Lolium perenne)", "values": [{"measurement": "glycan array binding signal (z-score)", "setting": "[12]", "value": -0.191}, {"measurement": "glycan array binding signal (z-score)", "setting": "[13]", "value": -0.244}, {"measurement": "glycan array binding signal (z-score)", "setting": "[14]", "value": -0.075}]}
{"substance": "Avaren (Actinomycete K97)", "values": [{"measurement": "glycan array binding signal (z-score)", "setting": "[12]", "value": -0.137}, {"measurement": "glycan array binding signal (z-score)", "setting": "[15]", "value": 0.039}, {"measurement": "glycan array binding signal (z-score)", "setting": "[3]", "value": -0.138}, {"measurement": "glycan array binding signal (z-score)", "setting": "[16]", "value": -0.116}]}
{"substance": "MpAFP RI GFP (Marinomonas primoryensis)", "values": [{"measurement": "glycan array binding signal (z-score)", "setting": "[17]", "value": -0.808}, {"measurement": "glycan array binding signal (z-score)", "setting": "[18]", "value": -0.665}, {"measurement": "glycan array binding signal (z-score)", "setting": "[19]", "value": -0.342}]}
{"substance": "Neurocan (Homo sapiens), O14594", "values": [{"measurement": "glycan array binding signal (z-score)", "setting": "[20]", "value": 0.948}]}
{"substance": "C3b (Homo sapiens), P01024", "values": [{"measurement": "glycan array binding signal (z-score)", "setting": "[9]", "value": 0.362}, {"measurement": "glycan array binding signal (z-score)", "setting": "[2]", "value": -0.787}]}
{"substance": "CHT (Homo sapiens)", "values": [{"measurement": "glycan array binding signal (z-score)", "setting": "[16]; mutation: D138V, E140I", "value": -0.118}]}
